# Results: PubChem BioAssay AID686979 (National Center for Advancing Translational Sciences (NCATS), 2013)
# The campaign covered roughly 420,000 compounds. About 50,000 (12%) were called active. About 26% were inconclusive and are not listed. Calls follow the shape of the dose curve; as a rule, active = well fitted inhibition curve with a large enough effect; inconclusive = small, poorly fitted or top-dose-only effect; inactive = flat fitted curve, though single readings scatter. Shown is part of a subset that was picked to be rich in actives. A call without a number means that no potency is given here.
# Assay: qHTS for Inhibitors of human tyrosyl-DNA phosphodiesterase 1 (TDP1): qHTS in cells in presence of CPT; also: nearly all actives have a fitted effect of over 55% in size
# Settings: chicken DT40 Tdp1-/-;hTDP1 cells + 20 nM CPT, ATP luminescence, 48 h; series mostly up to 46.2 µM
# Procedure, shortened: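 Cell growth measured by CellTiter-Glo luminescence after a minimum 48 h, 37 C compound exposure with 20 nM CPT in Tdp1-knockout DT40 cells stably expressing hTDP1, seeded 400/well; qHTS titration format.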
# Potency is read from the fitted curve at half-maximal effect.
row,SMILES,Potency
1,O=C(N/N=C/c1cccc(O)c1)c1cc2c(ccc3ccccc32)o1,inactive
2,CC1CCN(C(=O)c2cccc(S(=O)(=O)N3CCCc4ccccc43)c2)CC1,16.4 µM (active)
3,COc1ccc(CN(C)C(=O)Cc2ccsc2)c(OC)c1OC,inactive
4,COc1ccc(S(=O)(=O)N(CC(=O)N/N=C/c2ccc(C(=O)O)cc2)Cc2ccccc2)cc1OC,inactive
5,O=C1Nc2ccccc2NC(c2ccc3c(c2)OCO3)=C1N(Cc1ccc(F)cc1)C(=O)c1ccco1,16.4 µM (active)
6,CCOC(=O)c1c(S(=O)(=O)NCC(=O)Nc2ccc(C)cc2)c(C)n(C)c1C,inactive
7,COc1cc(Cl)c(C)cc1NC(=O)COC(=O)c1cc(SC)ccc1Cl,inactive
8,CNC(=O)c1cccc2nc3ccccc3nc12,inactive
9,COc1cc(C(=O)NCCS(=O)(=O)N2CCN(c3ccccc3)CC2)cc(OC)c1OC,20.6 µM (active)
10,O=C(N/C(=C\c1ccc([N+](=O)[O-])cc1)C(=O)N1CCCCC1)c1ccco1,inactive
11,CCC(C)(C)NC(=O)C(c1ccc(O)cc1)N(Cc1ccco1)C(=O)CCC(=O)Nc1ccccn1 (stereo not given),inactive
12,Cc1cccc(C(=O)Nc2ccc(C(=O)/C=C/c3cccs3)cc2)c1,16.4 µM (active)
13,C/C(CC(=O)NCc1ccc(Cl)cc1)=N\NC(=O)COc1ccc(C)cc1Br,16.4 µM (active)
14,O=C(CN1CCC(O)(c2cccc(C(F)(F)F)c2)CC1)NCCc1ccccc1,inactive
15,c1ccc(-c2cc(-c3ccccc3)[nH]n2)cc1,inactive
16,Cc1nn(Cc2ccc(F)cc2)c(C)c1NC(=O)c1cccnc1Cl,inactive
17,CC1CCCN(CC(=O)Nc2cc(Cl)ccc2Oc2ccccc2)C1 (stereo not given),25.9 µM (active)
18,Nc1cccc(S(=O)(=O)Nc2ccc(SC(F)F)cc2)c1,inactive
19,COC(=O)c1sc(N)c(C(=O)OC)c1COC(=O)CNS(=O)(=O)c1ccc(C)cc1,inactive
20,CC(C)CCN(C(=O)c1csnn1)C(C(=O)NC1CCCC1)c1ccccc1 (stereo not given),inactive
21,C/C=C/C(=O)OCc1csc(CC(=O)Nc2ccccc2C)n1,inactive
22,C#CC(C)(C)NC(=O)c1cnc(-c2ccccc2)nc1-c1ccccc1,inactive
23,CCOC(=O)CSC1=Nc2ccccc2C2=NC(CCC(=O)NCc3ccc(F)cc3)C(=O)N12 (stereo not given),inactive
24,c1ccc2c(c1)OC1OC2Oc2ccccc21,inactive
25,Cc1cccc(NC(=O)C(C)SCc2ccccc2)c1 (stereo not given),inactive
26,COc1ccc(-c2nc(CS(=O)CC(=O)NCc3ccccn3)c(C)o2)cc1 (stereo not given),18.4 µM (active)
27,COc1ccc(CCNC(=O)Cn2c(=O)n(CC3CCCO3)c(=O)c3ccccc32)cc1OC (stereo not given),inactive

row,SMILES,Potency
1,Clc1ccc(N/N=C/c2cccs2)nn1,inactive
2,Cc1ccc(C(=O)Nc2ccc3c(c2)OCCO3)cc1S(=O)(=O)N1CCOCC1,inactive
3,COc1ccc(C2/C=C\CN(CC(C)C)CC(=O)N2Cc2ccc(F)cc2)cc1 (stereo not given),inactive
4,O=C1/C(=C/c2cccs2)CCc2ccccc21,inactive
5,Cc1nc2cc(C(F)(F)F)ccc2n1CCNc1nc(-c2cc(Cl)c(N)c(Cl)c2)cs1,23.1 µM (active)
6,O=S(=O)(c1ccc(OCC(O)CN2CCN(c3ccccc3Cl)CC2)cc1)N1CCOCC1 (stereo not given),14.6 µM (active)
7,O=C(COC(=O)c1ncc(Cl)c(Cl)c1Cl)NCc1ccccc1,inactive
8,CC[n+]1c(C)n(-c2ccccc2)c2ccc(NC(C)=O)cc21,6.51 µM (active)
9,N#Cc1ccc(-c2nc3c(Cl)cc(C(F)(F)F)cn3c2Cc2ccccc2C(F)(F)F)cc1,inactive
10,O=S(=O)(c1cccc(-c2nnc3n2CCCCC3)c1)N1CCOCC1,inactive
11,COC(=O)c1ccc2nc(-c3ccc(OC)c(OC)c3)c(Cc3ccccc3)n2c1,23.1 µM (active)
12,CSCCC(NC(=O)COc1ccccc1)C(=O)OCc1ccc(Cl)cc1 (stereo not given),inactive
13,COC(=O)c1sc2ncccc2c1OCc1ccc(Cl)cc1Cl,inactive
14,Cc1cccc(-c2noc(CCC(=O)NC3CCCC3)n2)c1,inactive
15,Nc1ncnc2c1ncn2C1CC(O)C(CO)O1 (stereo not given),1.16 µM (active)
16,COc1cc(OC)cc(C(=O)NNC(=O)CCOc2ccccc2OC)c1,inactive
17,Cc1ccc(NC(=O)Cn2nnc(C(=O)NCc3ccco3)c2N)c(C)c1,inactive
18,CCCCN=C1C([N+](=O)[O-])=CC=C2C1=NC1(CCCCC1)N2O,inactive
19,COC(=O)c1ccc(CN2CCC(CO)(Cc3ccc(OC)cc3)CC2)cc1,inactive
20,COC(=O)c1cc(=O)n(-c2c(Cl)cc(C(F)(F)F)cc2Cl)[nH]1,inactive
21,O=C(CSc1ccc2nnc(-c3ccccc3)n2n1)N1CCCc2ccccc21,inactive
22,COc1ccc2[nH]c3c(c2c1)CCN1C(=O)C(CC(=O)NCCCN(C)C)C[C@H](C(=O)N2CCOCC2)[C@@]31CCC1CCCC1 (stereo not given in full),inactive
23,CCOc1ccc(NC(=O)CSc2nncn2C)cc1,inactive
24,CCn1c(SCC(=O)N/N=C/C=C/c2ccccc2[N+](=O)[O-])nnc1-c1ccccc1,inactive
25,Cn1c(=O)sc2cc(NS(=O)(=O)c3ccc(C(C)(C)C)cc3)ccc21,inactive
26,O=C(NCCCN1CCOCC1)c1ccc([N+](=O)[O-])cc1[N+](=O)[O-],inactive
27,CC(=O)c1cccc(NC(=O)C2COc3ccccc3O2)c1 (stereo not given),inactive

row,SMILES,Potency
1,CC(=O)c1cc2c(cc1NC(=O)Cn1nc(-c3ccc(F)cc3)ccc1=O)OCO2,inactive
2,C#CCOCCOCCOCCNc1nc(N2CCN(C(=O)Cn3cc(CCO)nn3)CC2)nc(N2CCN(C(=O)Cn3cc(CCCN=C(N)N)nn3)CC2)n1,inactive
3,CN(C)S(=O)(=O)c1ccc(Cl)c(NC(=O)COC(=O)CC(NC(N)=O)c2ccc(Cl)cc2)c1 (stereo not given),inactive
4,C=C1C(=O)C23C(O)C1CCC2[C@]12COC3(O)C(O)C1C(C)(C)CC[C@H]2O (stereo not given in full),3.26 µM (active)
5,COc1ccc(NC(=O)CSc2nnnn2-c2cccc(OC)c2)cc1,inactive
6,CCc1ccc(NC(=O)CS(=O)CC(=O)N2CCN(c3ccccc3F)CC2)cc1 (stereo not given),inactive
7,O=C1C(c2ccccn2)=[N+]([O-])c2ccccc21,inactive
8,CNC(=O)Nc1cc(C(C)(C)C)no1,16.4 µM (active)
9,C=CCn1c(CNS(=O)(=O)c2ccc(Br)cc2)nnc1SC,inactive
10,N#Cc1cccc(CN2CCC(=O)N([C@H](CO)c3ccccc3)CC2)c1,inactive
11,CC(=O)NCCC(=O)Nc1cc(S(=O)(=O)N2CCCCC2)ccc1Oc1cccc(C)c1,inactive
12,CC1(C)C2CC=C(/C=N/NC(=O)C3CC3)C1C2 (stereo not given),inactive
13,O=C1C=C(c2ccnc3cc(Cl)ccc23)C[C@@H](c2ccc3c(c2)OCO3)C1,5.8 µM (active)
14,COc1ccc(-c2cc(C(=O)NCCCN3CCOCC3)no2)cc1,inactive
15,COc1cc(C(=O)NNC(=O)CN2C(=O)NC3(CCCC3)C2=O)cc(OC)c1OC,inactive
16,COc1ccc(NC(=O)N2CCCC(c3nc(-c4ccc(F)cc4)no3)C2)cc1 (stereo not given),inactive
17,Cc1ccc(N(C(=O)Cc2cccs2)C(C(=O)NCC2CCCO2)c2ccncc2)cc1 (stereo not given),inactive
18,CCN(CC(=O)N1CCCC1)S(=O)(=O)c1ccc(F)cc1,inactive
19,COc1ccc(/C(N)=N/OC(=O)CCCc2ccccc2)cc1,inactive
20,Nc1cc2c(cc1Br)-c1ccc(F)cc1C2=O,inactive
21,CCn1c(CSc2nc(C)cc(C)n2)nnc1SCC(N)=O,inactive
22,CC(C)CCN1CCN=C1N(C)C,inactive
23,CCCCNC(=O)N(O)C1N(/N=C/c2ccc(N(C)C)cc2)C(=S)SC1(C)C (stereo not given),inactive
24,COCCCNCC(=O)Nc1sc(C)c(C)c1C(=O)OC,inactive
25,CC1(C)CN(CCc2ccccc2)C(=O)[C@H]1CC(=O)Nc1ccc(Br)cc1,inactive
26,O=C(Cn1c2[n+](c3ccc(C(F)(F)F)cc31)CCCCC2)Nc1c(F)cccc1F,inactive
27,COc1ccc(Cl)cc1NC(=O)CN(C)C(=O)c1ccc2n[nH]nc2c1,inactive

row,SMILES,Potency
1,Cc1noc(C)c1C(=O)N1CCOCC1,inactive
2,COc1ccc2[nH]cc(CCNc3cc(-c4ccccc4CN(C)C)ncn3)c2c1,inactive
3,Cn1c2ccccc2c(=O)c2c(O)cccc21,inactive
4,Fc1ccccc1CNC(=S)Nc1ccc(Cl)cc1,20.6 µM (active)
5,CSCCC(NS(=O)(=O)c1ccc2c(c1)oc(=O)n2C)C(=O)NCc1ccccc1 (stereo not given),inactive
6,CCCCN(C)CCCNC(=O)c1cc(-c2cccs2)nc2ccccc12,29.1 µM (active)
7,Cc1cccc(-n2nc3c(c2NC(=O)c2cc4ccccc4o2)CS(=O)(=O)C3)c1,inactive
8,COc1cc(C2/C(=C(\O)c3ccc4c(c3)CC(C)O4)C(=O)C(=O)N2c2nnc(C)s2)cc(OC)c1OC (stereo not given),inactive
9,COc1cc(CC(=O)N2CCC(n3nccc3NC(=O)C3CC3)CC2)cc(OC)c1OC,inactive
10,O=C(Nc1ccncc1)c1ccc(Cl)c([N+](=O)[O-])c1,11.6 µM (active)
11,CC(CCc1ccccc1)NCC(O)c1cccc([N+](=O)[O-])c1 (stereo not given),inactive
12,CC1CCc2c(c3ccccc3[nH]c2=O)O1 (stereo not given),inactive
13,N=c1c2c(-c3ccccc3)c(-c3ccccc3)n(Cc3ccccc3)c2ncn1CCCO,10.3 µM (active)
14,CN(CCC1CCOCC1)C(=O)CC1C(=O)NCCN1Cc1cccc(F)c1 (stereo not given),inactive
15,O=C(O)c1ccc2c(c1)C(=O)N(c1ccc(/C=C/C(=O)c3ccccc3)cc1)C2=O,inactive
16,CN(c1ccc(C(=O)NCCC2=CCCCC2)cc1)S(C)(=O)=O,inactive
17,COc1cc2nc(NCC(C)c3ccccc3)n3nc(-c4ccccc4)nc3c2cc1OC (stereo not given),16.4 µM (active)
18,CCOC(=O)CNC(=O)c1cc2c(=O)n3cccc(C)c3nc2s1,inactive
19,O=c1[nH]c2ccccc2n1C1CCN(CCOc2ccccc2)CC1,3.66 µM (active)
20,COc1ccnc(Oc2ccccc2)n1,inactive
21,CS(=O)(=O)N1CCC(C(=O)N2CCN(c3ccccc3)CC2)CC1,inactive
22,COc1ccccc1C1=CC(=O)CCC1,inactive
23,COc1cccc(C(=O)NCC(=O)OCc2cc(=O)n3ccsc3n2)c1,inactive
24,CCN1C(=O)[C@H]2[C@@H](c3ccccc3)N[C@]3(CCCN(Cc4ccc(C)cc4)C3=O)[C@H]2C1=O,inactive
